# Rows were chosen to be rich in hits. Some 9.2% of all compounds tested hit in one or more screens of this group.
# HttQ103 aggreg – mutant huntingtin aggregation inhibition | PC12 HttQ103-GFP aggregates, Acumen cytometry, 40 h | Potency, µM (series often up to 46.1 µM), inactives show at the highest dose activity change, negative = inhibition, hits mostly inhibitors | 220,000 compounds, 1.1% hits; active = well fitted curve in the direction sought with a large enough effect; inconclusive = small, poorly fitted or top-dose-only effect, or another doubt; inactive = no such curve, though single readings can be large; an effect the other way counts as inactive or inconclusive; note: % is set by controls: 0 for no effect and ±100 for the full control effect; nearly all actives have a fitted effect of over 60% in size
#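 Inducible Q103 Huntingtin exon 1–GFP PC12 line, 1500 cells/well in phenol red free DMEM with 5% equine and 5% calf serum. Tebufenozide 100 nM induced expression; compounds titrated; aggregates quantified by cytometry.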
# ALDH1A1 inh – blocks purified human ALDH1A1 activity; P00352; 220,000 compounds, 7.3% hits; Purified ALDH1A1, NADH fluorescence, propionaldehyde substrate; Potency, µM (doses to about 75.3 µM), for the others: at the top dose activity, negative = inhibition, actives largely listed as inhibitors;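 note: plate controls were no enzyme wells and a reference inhibitor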
# Target sequence (P00352 whole entry, looked up): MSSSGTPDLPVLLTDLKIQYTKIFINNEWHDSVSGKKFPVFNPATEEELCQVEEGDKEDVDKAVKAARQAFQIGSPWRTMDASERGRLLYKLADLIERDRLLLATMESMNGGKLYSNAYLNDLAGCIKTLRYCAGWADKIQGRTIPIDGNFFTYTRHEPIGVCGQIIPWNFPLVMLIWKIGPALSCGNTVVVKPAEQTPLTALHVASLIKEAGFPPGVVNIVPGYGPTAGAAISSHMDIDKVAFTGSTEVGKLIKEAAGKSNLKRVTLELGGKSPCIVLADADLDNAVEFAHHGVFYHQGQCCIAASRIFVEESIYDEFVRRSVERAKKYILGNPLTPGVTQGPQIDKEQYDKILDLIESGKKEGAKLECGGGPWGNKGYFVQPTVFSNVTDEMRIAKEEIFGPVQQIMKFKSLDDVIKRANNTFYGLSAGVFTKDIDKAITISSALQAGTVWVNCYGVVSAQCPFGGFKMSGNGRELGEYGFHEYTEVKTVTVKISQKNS
# HPGD inh – inhibitors of human 15-hydroxyprostaglandin dehydrogenase (HPGD); purified HPGD, NADH fluorescence kinetic, PGE2 substrate; Potency, µM, for the others: at the top dose activity change, negative = inhibition, actives largely listed as inhibitors; 150,000 compounds, 4.3% hits; note: % is set by controls: 0 for no effect and ±100 for the full control effect
# Target sequence (P15428 whole entry, looked up): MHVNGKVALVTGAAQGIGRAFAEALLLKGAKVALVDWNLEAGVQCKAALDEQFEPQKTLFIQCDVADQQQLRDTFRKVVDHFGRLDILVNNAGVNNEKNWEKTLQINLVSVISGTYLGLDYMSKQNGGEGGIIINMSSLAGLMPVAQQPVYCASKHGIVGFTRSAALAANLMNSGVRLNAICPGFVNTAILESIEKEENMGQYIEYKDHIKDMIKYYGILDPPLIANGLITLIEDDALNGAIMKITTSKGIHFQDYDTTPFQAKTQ
#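 NADH formation kinetics: reaction with 30 uM PGE2 and 1 mM NAD+ (final), 20 nM enzyme, Tris-HCl pH 8 with Tween 20, after 15 min compound preincubation at room temperature. Fluorescence change, last versus first of five reads.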
# LMNA splice mod – changes lamin A minigene splicing in HeLa cells; Potency, µM (highest dose often 46.1 µM), for the others: top-dose ratio change, negative = inhibition, usual class: inhibitors; HeLa LMNA splicing GFP/RFP minigene ratio, 48 h; 200,000 compounds, 0.01% hits; active = well fitted inhibition curve with a large enough effect in the signal ratio, with a control signal flat, not every such curve was filed as active; inconclusive = small, poorly fitted or top-dose-only effect, or effect the other way, or a change in a side signal; the % refers to the signal ratio; note: % is set by controls: 0 for no effect and ±100 for the full control effect
#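 Read-out is the ratio of GFP to DsRed2 object intensity, acquired by 488 nm laser-scanning cytometry on HeLa lamin A-EGFP minigene reporter cells. Compound incubation 48 hrs at 37 °C in Opti-MEM with 2% FBS; DMSO 0.5% final.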
# HTT cytoprotect – protects HTT-Q103 PC12 cells, measured by ATP. Potency, µM (titrated, usually from 56.4 µM), without a hit: cytoprotection (ATP increase), most hits filed as activators. PC12 HTT-Q103 induced, cytoprotection, ATP luminescence, 40 h. 230,000 compounds, 0.14% hits; active = well fitted curve in the direction sought with a large enough effect; inconclusive = small, poorly fitted or top-dose-only effect, or another doubt; inactive = no such curve, though single readings can be large; an effect the other way counts as inactive or inconclusive; note: % of control where 0% means no effect; nearly all actives have a fitted effect of over 45% in size
#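 Huntington model: PC12 line, ecdysone-inducible HTTQ103 exon1–GFP, tebufenozide 100 nM. Test articles in a dose series. Endpoint luminescence from cellular ATP.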
# JMJD2E inh – JMJD2E (human) inhibition | JMJD2E catalytic domain, FDH-coupled NADH fluorescence (FDH is formaldehyde dehydrogenase) | 230,000 compounds, 1.6% hits | B2RXH2 | Potency, µM (titrated, usually from 57.1 µM), for the others: at the highest dose activity change, negative = inhibition, actives largely listed as inhibitors;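 note: 0% = wells with enzyme and -100% = buffer wells without enzyme; nearly all actives have a fitted effect of over 50% in size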
# The depositor's hits bear a star; ? = inconclusive; . = not tested or not shown; [ ] = dose if it differs, or a comment. Unless noted, calls come from the whole dose curve; as a rule, active = well fitted inhibition curve with a large enough effect (not every such curve was filed as active); inconclusive = small, poorly fitted or top-dose-only effect, or another doubt; inactive = no such curve, though single readings can be large or run the other way. Potency is the fitted concentration of half-maximal effect.
SMILES,HttQ103 aggreg,ALDH1A1 inh,HPGD inh,LMNA splice mod,HTT cytoprotect,JMJD2E inh
O=C(c1csnn1)N1CCC2(CCN(Cc3ccccc3)CC2)CC1,.,0%,-9%,.,19%,.
COc1ccc(O)c(C(=O)c2cnn(-c3ccccn3)c2)c1,-15%,-3%,.,-27%[46 µM],-11%,-4%
CC[n+]1ccc(/C=C/c2ccc(N(C)C)cc2)c2ccccc21,?,22µM*,.,?,-58%[10 µM],?
COc1ccccc1N1C(=O)CC(Sc2nccc(C)n2)C1=O (stereo not given),13%,0%,-11%,-4%,-33%,7%
CCOC(=O)c1sc(NC(=O)c2noc3c2CCCC3)c(C(=O)OCC)c1C,.,.,.,.,-11%,.
O=C(Nc1nc2c(s1)CCCC2)c1cccs1,-21%,-5%,-25%,-17%,-92%[10 µM],3%
O=C(c1ccc2snnc2c1)N1CCCCC1,12%,-6%,16µM*,1%,4%[10 µM],0%
Nc1cc(N2CCCCC2)c([N+](=O)[O-])cc1Cl,9%,3.5µM*,-23%,-1%,25%[10 µM],-1%
COc1ccc(/C=C2/N=C(SC3CCOC3=O)N(c3cccc(OC)c3)C2=O)cc1 (stereo not given),32%,3.5µM*,.,-14%,-12%[10 µM],5%
O=C(CSc1nnc(Cc2ccccc2)o1)N1CCCc2ccccc21,0%,18µM*,?,1%,1%,1%
O=C(O)c1ccc(N2CCCCC2)cc1O,-8%[9.22 µM],.,.,.,14%[10 µM],1%
CCC(CO)NCc1sccc1C (stereo not given),20%[9.22 µM],20µM*,.,17%[46 µM],3%[10 µM],13%
O=C(O)/C=C/C(=O)NCCc1ccccc1,-9%,-16%,.,.,2%,16%
C[C@H]1CC[C@H]2C(=O)N[C@H](Cc3ccccc3)C(=O)N2[C@@H]1c1ccccc1,8%,5%[13.5 µM],-7%,-8%,-5%[10 µM],13%
COc1ccccc1-c1ccc(Nc2cccc(C(F)(F)F)c2)nn1,13%,0%,-6%,-9%,-24%[10 µM],1%
COc1ccc(OCC(=O)Nc2ccc(N3CCOCC3)cc2)c([N+](=O)[O-])c1,-12%,28µM*,.,.,-23%,6%
Cc1cccc(-c2nsc(SCC(=O)NCC3CCCO3)n2)c1 (stereo not given),10%,20µM*,.,.,.,7%
CN(C)S(=O)(=O)Oc1cccc(C(=O)Nc2ccc([N+](=O)[O-])cc2)c1,?,4.5µM*,.,?,-30%,7%
CCCN(CCC)C(=O)c1cc([N+](=O)[O-])cc2c1-c1ccc([N+](=O)[O-])cc1C2=C(C#N)C#N,-8%[9.22 µM],.,.,.,-15%[10 µM],?
CC(C)(C)OC(=O)N1CCC(c2c(C(=O)NCc3cccs3)cnn2-c2ccc(F)cc2F)CC1,.,.,.,-16%[46 µM],.,.
On1c2c(c3c4nonc4ccc31)CCCC2,-22%,32µM*,16µM*,-3%,8%[10 µM],-10%
O=C(OCc1nnc(-c2ccccc2)o1)c1cc([N+](=O)[O-])ccc1Cl,20%,-6%,.,?,-43%,-2%
Cc1nc(NS(=O)(=O)c2ccccc2)sc1C(C)(C)C,-15%,5µM*,-10%,?,12%[10 µM],0%
CCCCC1OC23CCCCC2C(C#N)(C#N)C1(C#N)C(=N)O3 (stereo not given),-10%,1.8µM*,?,-10%,7%[10 µM],6%
O=C(NC1CCCCC1)C(c1ccc(F)cc1)N(Cc1ccco1)C(=O)CN1C(=O)c2ccccc2S1(=O)=O (stereo not given),22µM*,6%,-16%,-8%,-9%[10 µM],-1%
SMILES,HttQ103 aggreg,ALDH1A1 inh,HPGD inh,LMNA splice mod,HTT cytoprotect,JMJD2E inh
COc1ccc(C(C)(C)C)cc1NC(=O)Nc1ccc2c(c1)OCO2,18µM*,5%,-13%,?,12%[10 µM],-2%
CCn1c(C(=O)N2CCC(C(=O)NCCCSC3CCCCC3)CC2)cc2sccc21,?,3.2µM*,-15%,-17%,-4%,-2%
O=C(O)c1c(Cl)cccc1Cl,.,-6%,-9%,.,10%,.
Cc1ccc2nc(SCc3nnc(-c4ccccc4)o3)[nH]c2c1,-10%,-16%,?,3%,-17%,-2%
O=C(O)c1ccncc1.O=C(O)c1ccncc1.[Cl][Pt]([Cl])([Cl])[Cl],.,2.2µM*,4µM*,.,-12%[10 µM],.
O=C(O)[C@H]1CN[C@H](C(=O)O)C1,.,-6%,-5%,.,-39%[1.9 µM],-22%
Cc1nc(SCC(=O)c2cccc([N+](=O)[O-])c2)n[nH]1,?,?,-28%,-8%,11%[10 µM],-4%
COc1ccc(C(=O)/C=C\N2CCOCC2)cc1,11%,8.9µM*,-26%,5%,-5%,-2%
Cn1c2ccccc2c2cc(C(=O)O)ccc21,18%[9.22 µM],2%,-13%,12%,3%,?
S=C(NCc1ccccn1)Nc1ccccc1,-8%,10%,-12%,9%,-15%[10 µM],7%
COc1ccc(C)cc1NC(=O)COC(=O)c1ccc([N+](=O)[O-])o1,-18%,0%,.,31%[46 µM],-26%,-2%
COc1cc2nc(N(C)CCCNC(=O)[C@@H]3CCCO3)nc(N)c2cc1OC,12%[20.6 µM],?,?,?,3%[40.3 µM],?
C=CCOc1c(CNc2nccs2)cccc1OCC,8%,2.5µM*,-16%,-6%,0%,-3%
Fc1ccc(-n2c(-c3ccc4c(c3)OCO4)n[nH]c2=S)cc1Cl,12%,?,10µM*,-13%,8%[10 µM],-9%
CCN(CCNC(=O)c1ccc(CSc2nc3ccncc3[nH]2)cc1)c1ccccc1,?,-9%,-13%,?,.,14%
Cc1ccc(NC(=O)C2CC(=O)N(Cc3ccco3)C2)cc1 (stereo not given),-7%[9.22 µM],.,.,.,1%[10 µM],-3%
COc1ccc(CNC(=O)/C=C/c2ccco2)cc1OC,17%,3.5µM*,.,.,?,-11%
Cc1cc(SCC(=O)c2ccc(Br)cc2)cc(C)[o+]1,.,3.2µM*,-13%,.,0%[10 µM],.
O=C(/C=C/c1ccc(Cl)c([N+](=O)[O-])c1)Nc1cccnc1,11%,-10%,?,5%,5%[10 µM],1%
O=C(/C=C/c1ccc(Cl)cc1)N(Cc1ccccc1)C1CCS(=O)(=O)C1 (stereo not given),8%,13µM*,-18%,-11%,3%[10 µM],0%
C1CCN2CC3CC(CN4CCCC[C@@H]34)C2C1 (stereo not given in full),.,2%,-10%,.,30%[1.9 µM],-5%
S=C1NC2=C(CCCC2)C2(CCCCC2)N1,?,0.32µM*,-13%,-9%,?,-17%
CCN1CCN(C(=O)c2ccc(CSc3ccc(C)cc3)cc2)CC1,-26%,?,14µM*,-1%,15%,4%

# Screening data: PubChem BioAssay, National Center for Advancing Translational Sciences (NCATS)
